The target of test [1] is 6-phosphogluconate dehydrogenase, decarboxylating (Homo sapiens) (UniProt P52209). Description: inhibition of human phosphogluconate dehydrogenase – biochemical, recombinant enzyme, NADPH absorbance, primary screen (AID 1159550;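 active = at least 20% inhibition of 6-phosphogluconate dehydrogenase activity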). The settings on record: recombinant 6PGD, NADPH absorbance 341 nm; at 10 µM; stronger effect = higher value.
Test [2] is described as follows: EMT-state selective cytotoxicity in co-culture – imaging, PC-3E GFP, TEM4-18 mCherry, primary screen (AID 1345086;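 active = compounds killing one labelled cell type while sparing the other, by normalised counts and ratio limits, not self-fluorescent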;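 for all read-outs here: cells exposed to compound for 72 h before imaging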;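 for red/green cell ratio (normalised): normalised mesenchymal count divided by normalised epithelial count so high means epithelial killing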). To be noted: PC-3E GFP / TEM4-18 mCherry co-culture, imaging cell counts, at 1 µM; for red/green cell ratio (normalised): actives lie on both sides, counts scaled to control wells, 1 = unselective.
Test [3] in a line: viability loss with induced miR-34 in A549 – imaging, A549 dox-inducible miR-34, nuclei and caspase counts, primary screen (AID 1347080). To be noted: A549 miR-34 inducible, Hoechst nuclei count, 48 h.
Test [4] is described as follows: MELAS cybrid and Rieske KO viability enhancers – cell-based, MELAS cybrids, Rieske KO mouse fibroblasts, CellTiter-Glo, primary screen (AID 1508586;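 active = mean z-score across replicates of 1.96 or higher in either the MELAS or the Rieske mutant cell line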;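 note: z relative to plate mean and SD of compound and empty wells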). To be noted: low glucose. For orientation: ATP-based viability assays read luminescence as a measure of living cells.
The target of test [5] is Mitogen-activated protein kinase 7 (Homo sapiens) (UniProt Q13164). Description: Gal4-ERK5 driven luciferase induction – cell-based, HTS, primary screen (AID 1508626;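 active = luciferase signal above three times the same-plate solvent-only control wells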;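 note: luciferase driven by Gal4-ERK5 fusion binding five Gal4 sites before minimal TATA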). To be noted: HeLa Gal4-ERK5 transactivation, 18 h, at 5 µM, stronger effect = higher value.
Chain of Mitogen-activated protein kinase 7 (Homo sapiens) (Q13164 whole entry, looked up, the tested form may be a part): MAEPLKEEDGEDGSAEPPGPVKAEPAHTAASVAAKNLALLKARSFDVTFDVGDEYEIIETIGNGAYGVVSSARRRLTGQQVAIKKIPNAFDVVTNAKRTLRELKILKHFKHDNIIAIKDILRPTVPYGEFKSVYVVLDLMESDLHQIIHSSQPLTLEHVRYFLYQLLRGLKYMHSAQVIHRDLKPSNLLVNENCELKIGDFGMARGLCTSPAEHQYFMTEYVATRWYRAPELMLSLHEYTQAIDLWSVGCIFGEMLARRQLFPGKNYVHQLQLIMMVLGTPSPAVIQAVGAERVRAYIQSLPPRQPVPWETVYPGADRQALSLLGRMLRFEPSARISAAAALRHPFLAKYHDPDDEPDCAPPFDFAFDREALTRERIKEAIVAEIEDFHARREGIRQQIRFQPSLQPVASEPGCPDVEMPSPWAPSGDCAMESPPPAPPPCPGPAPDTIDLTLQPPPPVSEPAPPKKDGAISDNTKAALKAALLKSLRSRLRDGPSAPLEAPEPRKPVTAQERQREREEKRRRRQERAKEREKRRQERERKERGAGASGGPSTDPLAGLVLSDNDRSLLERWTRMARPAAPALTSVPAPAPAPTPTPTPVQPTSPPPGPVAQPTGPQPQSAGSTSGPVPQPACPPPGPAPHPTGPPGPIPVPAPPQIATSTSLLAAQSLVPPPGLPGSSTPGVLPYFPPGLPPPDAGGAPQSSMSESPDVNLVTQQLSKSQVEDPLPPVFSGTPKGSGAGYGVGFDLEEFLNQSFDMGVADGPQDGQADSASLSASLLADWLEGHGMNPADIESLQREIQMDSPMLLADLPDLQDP
Test [6] can be described thus: blockers of polyQ-driven CASP3 activation – cell-based (AID 1583). To be noted: polyglutamine-induced caspase-3 activation, cell assay; stronger effect = higher value;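 tested at 10 µM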.
Test [7] in a line: yeast 75Q aggregation reduction – 75Q-TubU reporter (AID 1593). The settings on record: Yeast 75Q polyglutamine aggregation reporter.
Test [8] is described as follows: restoration of touch response, mutant HTT neurons – whole organism, C. elegans mechanosensory neurons, N-terminal huntingtin (AID 1599). To be noted: C. elegans polyQ-huntingtin mechanosensory neurons, stronger effect = higher value.
Test [9] in a line: blockers of cytochrome c efflux from mitochondria – biochemical, purified mitochondria (AID 1603).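 Note: mouse liver mitochondria challenged with calcium chloride; signal normalized to the plate average as 100%.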 To be noted: stronger effect = lower value.
Test [10] can be described thus: polyglutamine aggregate formation blockers (AID 1604). The settings on record: polyglutamine-induced protein aggregation inhibition assay; stronger effect = higher value; tested at 2.5 µM.
Test [11] can be described thus: glutamate transport activators, MN-1 cells, MN-1 cell line (AID 1612).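 Note: tested at 1 µM final; 0% = mean of DMSO vehicle wells on each plate; positive means more glutamate uptake than control and negative means less.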 To be noted: MN-1 motor neuron cells, stronger effect = higher value.
Test [12] in a line: GFP-Q80 aggregate reduction, neuronal-like cells, cell-based, NGF-treated PC12, GFPQ80 (AID 1614).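 Note: lower means fewer inclusions and 0 means no inclusions at all.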 To be noted: PC12 NGF-treated GFP-polyQ80 inclusion reduction.
Test [13] in a line: 75Q-TubH aggregate inhibition, S. cerevisiae, yeast (AID 1616). To be noted: S. cerevisiae 75Q-TubH polyglutamine aggregation suppression; stronger effect = higher value.
A short description of test [14]: compounds altering circadian rhythm period length – cell-based, LOPAC library, luminescence reporter (AID 2774; call rule not given here;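 note: values are relative to mean of DMSO wells on each plate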). The settings on record: circadian reporter cells, at 7 µM, actives lie on both sides.
Test [15] in a line: P. berghei load reduction in hepatocytes – cell-based, HepG2, luciferase luminescence, HepG2 viability, primary screen (AID 624349; in the data active = parasite load remaining mostly below about 12%, no sharp cut-off; inactive = mostly above about 10%;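 note: 100% = mean of DMSO negative control wells on the same plate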). To be noted: P. berghei liver stage in HepG2, luciferase luminescence, concentration not given here; parasite load remaining: stronger effect = lower value; viability: measured here: HepG2 viability without parasites.
Test [16] has as its system Hepatitis C virus NS3 helicase. Description: blockers of NS3h binding to ssDNA – biochemical, fluorescence polarization, LOPAC1280 library, primary screen (AID 687035; in the data active = inhibition above about 37%). The settings on record: Purified HCV NS3 helicase, Cy5-dT15 ssDNA binding fluorescence polarization; stronger effect = higher value; concentration not given here. For orientation: Fluorescence polarisation rises when a labelled molecule tumbles more slowly, as on binding a larger partner.

A short description of test [17]: blockers of cellular phospholipid synthesis – cell-based, LOPAC library, screen 4, primary screen (AID 1347384; call rule not given here). The settings on record: animal cells, phospholipid biosynthesis inhibition screen; at 10 µM.
Test [18] concerns the target NAD(+) hydrolase SARM1 (Homo sapiens) (UniProt Q6SZW1). Description: blocking NAD cleavage by SARM1 SAM-TIR – cell lysate, NAD-Glo luminescence (AID 1508614;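 active = compound whose remaining NAD level is above about 45 nM, limit read from the data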;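 note: higher remaining NAD means stronger inhibition of SARM1 NADase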). The settings on record: SAM-TIR HEK293T lysate NADase, at 1 µM, stronger effect = higher value.
Test [19] is described as follows: galactose survival enhancers in mitochondrial complex I cybrids – cell-based, galactose medium, ATP luminescence, primary screen (AID 1645843;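 active = z-score of at least 1.8 in each of two replicates, scored against plate mean and spread of sample wells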;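 note: positive z means more ATP and so rescue of galactose-driven cybrid death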). The settings on record: complex I mutant cybrid cells, 72 h, stronger effect = higher value.
[20] abbreviates: measured here: epithelial PC-3E GFP cell survival.
The mark [21] stands for this setting: measured here: mesenchymal TEM4-18 mCherry cell survival.
The mark [22] stands for this setting: stronger effect = lower value, cell number ratio, induced over uninduced.
[23] abbreviates: measured here: relative caspase fold change +Dox/-Dox.
Setting [24] is: measured here: total cells with miR-34 induction, stronger effect = lower value.
Where [25] appears, read: measured here: total cells without miR-34 induction.
[26] abbreviates: MELAS cybrid survival, CellTiter-Glo 48 h, stronger effect = higher value.
[27] abbreviates: Rieske KO mouse fibroblast survival, CellTiter-Glo 72 h.

Each structure is given as a SMILES string. “And” between values parts separate entries of the source, which are not always exact repeats. Identical values can stand only once. For some of these results: Measured potencies and affinities stand elsewhere. The source made the active and inactive calls.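 Rule for the calls, unless noted: active = compounds whose cell count with miR-34 switched on is under 0.7 times the count with it off; inactive = the rest.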

Chain of 6-phosphogluconate dehydrogenase, decarboxylating (Homo sapiens) (P52209 whole entry, looked up): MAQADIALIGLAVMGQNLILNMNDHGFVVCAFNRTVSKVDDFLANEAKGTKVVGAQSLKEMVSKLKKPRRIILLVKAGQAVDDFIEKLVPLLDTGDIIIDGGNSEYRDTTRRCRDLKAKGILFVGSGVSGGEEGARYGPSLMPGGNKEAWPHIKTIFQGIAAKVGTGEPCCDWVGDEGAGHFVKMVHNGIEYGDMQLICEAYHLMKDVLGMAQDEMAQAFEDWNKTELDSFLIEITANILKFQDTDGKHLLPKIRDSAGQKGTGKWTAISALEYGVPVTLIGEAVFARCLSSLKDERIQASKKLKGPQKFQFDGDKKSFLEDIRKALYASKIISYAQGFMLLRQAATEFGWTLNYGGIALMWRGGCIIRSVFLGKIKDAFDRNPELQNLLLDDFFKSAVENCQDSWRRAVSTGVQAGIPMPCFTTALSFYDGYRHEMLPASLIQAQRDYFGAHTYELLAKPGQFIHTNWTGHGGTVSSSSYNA
Chain of NAD(+) hydrolase SARM1 (Homo sapiens) (Q6SZW1 whole entry, looked up): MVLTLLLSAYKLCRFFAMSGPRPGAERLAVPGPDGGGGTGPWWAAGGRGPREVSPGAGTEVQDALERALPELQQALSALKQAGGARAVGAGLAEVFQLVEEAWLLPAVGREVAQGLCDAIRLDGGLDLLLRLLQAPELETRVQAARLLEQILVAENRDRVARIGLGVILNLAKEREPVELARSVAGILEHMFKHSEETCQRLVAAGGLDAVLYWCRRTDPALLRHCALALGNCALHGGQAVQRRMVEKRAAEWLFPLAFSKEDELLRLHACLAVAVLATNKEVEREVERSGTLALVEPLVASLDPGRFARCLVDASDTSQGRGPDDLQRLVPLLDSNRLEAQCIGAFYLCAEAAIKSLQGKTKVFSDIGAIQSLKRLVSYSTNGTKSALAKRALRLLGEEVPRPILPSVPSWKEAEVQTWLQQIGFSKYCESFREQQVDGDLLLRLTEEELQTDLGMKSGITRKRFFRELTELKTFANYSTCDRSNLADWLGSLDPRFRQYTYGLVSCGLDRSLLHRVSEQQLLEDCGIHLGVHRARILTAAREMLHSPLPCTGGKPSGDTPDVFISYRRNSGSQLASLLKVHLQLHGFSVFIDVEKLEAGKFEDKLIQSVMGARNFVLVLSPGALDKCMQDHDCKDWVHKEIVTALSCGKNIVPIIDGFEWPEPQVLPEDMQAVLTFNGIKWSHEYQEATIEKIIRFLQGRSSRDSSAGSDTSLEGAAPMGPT

On to `COc1ccc(C(C)=O)c(O)c1`, for which the inhibition (commonly the change of the read-out against control, counted positive when it falls) in test [1] was 10.4% (inactive). Besides, the red/green cell ratio (normalised) in [2] was 0.98 (inactive). Besides, the normalised cell number turned out to be 0.95 in test [2] (setting [20]) and 0.94 in [2] (setting [21]). Further, the fold change was 0.902 (inactive) in test [3] (setting [22]) and 0.777 in test [3] (setting [23]). Also, the cell count in test [3] (setting [24]) stood at 9270; in test [3] (setting [25]) it was 10300. For the same compound, the z-score was -0.383 (inactive) in test [4] (setting [26]) and 0.53 in test [4] (setting [27]). Moreover, the luciferase signal in test [5] was 24 AU (inactive).

Consider `C[N+](C)(C)CCO`, for which the inhibition in [6] was 2.29%; in test [16], -3% (inactive); in test [1], 2.82% (inactive). Also, in [7], the score was 1.21. Moreover, the rescue above control in test [8] was determined as 0.45. For the same compound, the cytochrome c release ratio in [9] is 1.11. For the same compound, the inhibition of aggregation in [10] amounted to 51.5%. Moreover, the glutamate uptake change in test [11] came to 11.9%. For the same compound, in [12], the inclusion score amounted to 2. The aggregation suppression score in test [13] amounted to 1.39. For the same compound, the period change in test [14] was -0.015 h (inactive). Besides, the parasite load remaining in test [15] is 151% (inactive) and 49.7% (inactive). Besides, the viability (as a rule, a read-out of living cells in per cent, often relative to untreated cells) in test [15] is 89.2% and 117%. The red/green cell ratio (normalised) in test [2] is 1.11 (inactive). The normalised cell number in test [2] (setting [20]) turned out to be 1.16; in test [2] (setting [21]) it was 1.3. For the same compound, the fold change in test [3] (setting [22]) is 1.01 (inactive) and 0.882 (inactive) and 0.829 (inactive); in test [3] (setting [23]) it was 2.28 and 1.39 and 4.39. Moreover, the cell count was 9630 and 8510 and 11000 in test [3] (setting [24]); 9520 and 9640 and 13300 in test [3] (setting [25]). Further, the outcome in test [17] was inactive. Also, the z-score in test [4] (setting [26]) is -0.228 (inactive); in test [4] (setting [27]), -0.171; in [19] it was 0.51 (inactive). Moreover, the remaining NAD in [18] is 10 nM (inactive). Moreover, in test [5], the luciferase signal is 200 AU (inactive).

(Values after PubChem BioAssay.)
